Test [1] has as its target Myc proto-oncogene protein (Homo sapiens) (UniProt P01106). Description: ATG_Myc_CIS: Attagene CIS-FACTORIAL HepG2 Assay for human Myelocytomatosis (Myc) Proto-Oncogene Transcription Factor (AID 2282990). The conditions noted are these: HepG2, Attagene cis-reporter transcription factor activity; actives raise or lower the signal. In short, it runs like this: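 Transiently transfected HepG2 cells bearing cis-promoter reporter units for endogenous transcription factors; 24 h exposure. Reporter mRNA measured by RT-PCR, 6-FAM primer extension, HpaI cut and capillary electrophoresis; bidirectional fit relative to DMSO.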

The nature of test [2]: ATG_NF_kB_CIS: Attagene CIS-FACTORIAL HepG2 Assay for human Nuclear Factor Kappa B (NF-kB) (AID 2282991). Particulars: HepG2 Attagene cis-factorial NF-kB reporter mRNA; actives raise or lower the signal. The method, boiled down:
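HepG2 cells transiently transfected with multiplexed cis-element reporter units measuring endogenous transcription factor activity; reporter mRNA read 24 h after dosing by RT-PCR, fluorescent labelling, HpaI digestion and capillary electrophoresis. Bidirectional fit against DMSO baseline.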

Test [3] in a line: ATG_NRF2_ARE_CIS: Attagene CIS-FACTORIAL HepG2 Assay for human Nuclear Factor Erythroid 2 Related Factor 2 (NFR2) response to Antioxidant Response Elements (ARE) (AID 2282992).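 As to AC50: reporter mRNA level measured by RT-PCR and capillary electrophoresis fluorescence.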 The conditions noted are these: HepG2 Attagene ARE/NRF2 reporter, transcription factor activity; actives raise or lower the signal. In short, it runs like this:
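Transient MRTU transfection of HepG2; 24 h compound exposure; TriZol RNA, RT with oligo(dT), PCR, 6-FAM primer extension, HpaI cut, CE. Bidirectional fit vs DMSO.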

The target of test [4] is Cellular tumor antigen p53 (Homo sapiens) (UniProt P04637). The test can be described thus: ATG_p53_CIS: Attagene CIS-FACTORIAL HepG2 Assay for human p53 Transcription Factor (AID 2282994). Particulars: HepG2 p53 cis-element reporter, Attagene mRNA; actives raise or lower the signal. The method, boiled down: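 HepG2, transient MRTU transfection (cis promoter elements, endogenous TFs); 24 h dosing; RNA isolation, RT-PCR, 6-FAM primer extension, HpaI digest, CE fluorescence; bidirectional fit vs DMSO.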
Cellular tumor antigen p53 (Homo sapiens), sequence (P04637 whole entry, looked up): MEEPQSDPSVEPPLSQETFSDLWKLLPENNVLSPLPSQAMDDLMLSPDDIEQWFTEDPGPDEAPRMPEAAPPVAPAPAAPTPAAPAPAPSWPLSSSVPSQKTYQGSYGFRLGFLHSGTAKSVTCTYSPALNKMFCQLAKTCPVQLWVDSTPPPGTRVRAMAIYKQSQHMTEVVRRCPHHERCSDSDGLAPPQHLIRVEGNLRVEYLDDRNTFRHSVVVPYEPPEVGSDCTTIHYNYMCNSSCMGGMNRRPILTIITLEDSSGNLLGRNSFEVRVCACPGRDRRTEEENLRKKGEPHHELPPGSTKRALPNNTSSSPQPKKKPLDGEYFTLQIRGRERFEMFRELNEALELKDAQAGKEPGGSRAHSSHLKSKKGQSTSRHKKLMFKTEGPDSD

A short description of test [5]: BSK_3C_TissueFactor: BioMAP Diversity Plus: 3C Assay for Tissue Factor Biomarker Activity (AID 2282997). The conditions noted are these: BioMAP 3C HUVEC, tissue factor biomarker readout; actives raise or lower the signal. In short, it runs like this: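 Values derive from bidirectional curve fitting against DMSO of Tissue Factor ELISA signals, taken 24 h after dosing primary human umbilical vein endothelial cells.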

Test [6] can be described thus: BSK_3C_uPAR: BioMAP Diversity Plus: 3C Assay for Urokinase-type plasminogen activator receptor (uPAR) Biomarker Activity (AID 2282998). The conditions noted are these: BioMAP 3C HUVEC, uPAR biomarker ELISA; actives raise or lower the signal. The method, boiled down: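 Readout: ELISA for surface uPAR. System: human umbilical vein endothelial primary cells, 24 h after chemical exposure. Analysis: bidirectional fit, DMSO baseline.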

A short description of test [7]: BSK_4H_Eotaxin3: BioMAP Diversity Plus: 4H Assay for Eotaxin 3 Biomarker Activity (AID 2283000).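 As to outcome: CCL26 protein level quantified by ELISA in parallel with SRB cytotoxicity check.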 Particulars: primary human endothelial cells (HUVEC); actives raise or lower the signal. In short, it runs like this: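 Endothelial primary cells (human umbilical vein) exposed to compound for 24 h. ELISA detection of Eotaxin-3.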
Test [8] deals with human Peroxisome Proliferator-activated Receptor delta (PPARd), PPARD (gene 5467) (UniProt Q03181). The test can be described thus: ATG_PPARd_TRANS: Attagene TRANS-FACTORIAL HepG2 Assay for human Peroxisome Proliferator-activated Receptor delta (PPARd) (AID 2283002; active = hit-call score of the fitted dose curve at least 0.9, where 1 is the maximum). In short, it runs like this:
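HepG2 cells transiently transfected with GAL4-UAS multiplexed reporter units driven by exogenous chimeric NR-GAL4 proteins; 24 h compound exposure. Reporter mRNA measured by RT-PCR, 6-FAM primer extension, HpaI digestion and capillary electrophoresis; gain of signal fitted relative to DMSO.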

Read-out in test [9]: Intercellular Adhesion Molecule 1 (ICAM1), ICAM1 (gene 3383)
Description: BSK_3C_ICAM1: BioMAP Diversity Plus: 3C Assay for Intercellular Adhesion Molecule 1 (ICAM1) Biomarker Activity (AID 2283003). Particulars: primary human endothelial cells (HUVEC); actives raise or lower the signal. In short, it runs like this: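 Primary human umbilical vein endothelial cells in the BioMAP 3C system were exposed to chemicals for 24 h, then ICAM-1 was quantified by ELISA. Activity was fitted bidirectionally against the DMSO negative control baseline.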

Test [10] concerns the target human Retinoic Acid Receptor beta (RARb), RARB (gene 5915) (UniProt P10826). Description: ATG_RARb_TRANS: Attagene TRANS-FACTORIAL HepG2 Assay for human Retinoic Acid Receptor beta (AID 2283004; active = hit-call score of the fitted dose curve at least 0.9, where 1 is the maximum). In short, it runs like this:
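HepG2, transient MRTU transfection, NR–Gal4 chimera, 24 h treatment; RT-PCR plus CE fluorescence detection of reporter mRNA; gain of signal vs DMSO.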

A short description of test [11]: BSK_3C_Proliferation: Cell Proliferation Assessment in the BioMAP Diversity Plus: 3C Assay (AID 2283006).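 As to AC50: potency may reflect either rise or fall in cell number versus DMSO.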 The conditions noted are these: primary human endothelial cells (HUVEC). In short, it runs like this: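 Human umbilical vein endothelial cells were grown sub-confluent and exposed to chemical for 48 h, then fixed with 10% TCA and stained with 0.1% sulforhodamine B; absorbance at 560 nm gave relative cell number, fitted bidirectionally against DMSO baseline.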

The target of test [12] is Peroxisome proliferator-activated receptor gamma (Homo sapiens) (UniProt P37231). Description: ATG_PPARg_TRANS: Attagene TRANS-FACTORIAL HepG2 Assay for human Peroxisome Proliferator-activated Receptor-gamma (PPARg) (AID 2283007; active = hit-call score of the fitted dose curve at least 0.9, where 1 is the maximum). In short, it runs like this:
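HepG2 cells transiently transfected with multiplexed GAL4-UAS reporter units and exogenous chimeric NR-Gal4 proteins; reporter mRNA quantified after 24 h compound exposure by RT-PCR, fluorescent labelling, HpaI digestion and capillary electrophoresis; gain-of-signal fitted versus DMSO baseline.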

Test [13] addresses Nuclear receptor subfamily 1 group I member 2 (Homo sapiens) (UniProt O75469). The test can be described thus: ATG_PXR_TRANS: Attagene TRANS-FACTORIAL HepG2 Assay for human Pregnane X Receptor (PXR) (AID 2283008; active = hit-call score of the fitted dose curve at least 0.9, where 1 is the maximum). The method, boiled down: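 Read-out is fluorescence of labelled reporter cDNA fragments separated by capillary electrophoresis after RT-PCR and HpaI digestion. Source: HepG2 cells carrying PXR-GAL4/UAS reporter constructs, treated 24 h; activity fitted upward relative to DMSO.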

A short description of test [14]: ATG_NFI_CIS: Attagene CIS-FACTORIAL HepG2 Assay for human Nuclear Factor I (NFI) (AID 2282989). Particulars: HepG2 cis-regulatory reporter, NFI response element transcription; actives raise or lower the signal. In short, it runs like this: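 Reporter transcription driven by endogenous transcription factors in HepG2 cells; 24 h treatment. Quantitation by labelled RT-PCR fragments on capillary electrophoresis, gain- or loss-of-signal relative to DMSO.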

The target of test [15] is human Peroxisome Proliferator-activated Receptor alpha (PPARa), PPARA (gene 5465) (UniProt Q07869). The test can be described thus: ATG_PPARa_TRANS: Attagene TRANS-FACTORIAL HepG2 Assay for human Peroxisome Proliferator-activated Receptor alpha (PPARa) (AID 2283001; active = hit-call score of the fitted dose curve at least 0.9, where 1 is the maximum). In short, it runs like this: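 Measures transcriptional activity of an exogenous chimeric PPARa-Gal4 protein in transiently transfected HepG2 cells after 24 h dosing. Reporter mRNA quantified via RT-PCR and capillary electrophoresis; DMSO served as negative control.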
human Peroxisome Proliferator-activated Receptor alpha (PPARa), PPARA (gene 5465), sequence (Q07869 whole entry, looked up, the tested form may be a part): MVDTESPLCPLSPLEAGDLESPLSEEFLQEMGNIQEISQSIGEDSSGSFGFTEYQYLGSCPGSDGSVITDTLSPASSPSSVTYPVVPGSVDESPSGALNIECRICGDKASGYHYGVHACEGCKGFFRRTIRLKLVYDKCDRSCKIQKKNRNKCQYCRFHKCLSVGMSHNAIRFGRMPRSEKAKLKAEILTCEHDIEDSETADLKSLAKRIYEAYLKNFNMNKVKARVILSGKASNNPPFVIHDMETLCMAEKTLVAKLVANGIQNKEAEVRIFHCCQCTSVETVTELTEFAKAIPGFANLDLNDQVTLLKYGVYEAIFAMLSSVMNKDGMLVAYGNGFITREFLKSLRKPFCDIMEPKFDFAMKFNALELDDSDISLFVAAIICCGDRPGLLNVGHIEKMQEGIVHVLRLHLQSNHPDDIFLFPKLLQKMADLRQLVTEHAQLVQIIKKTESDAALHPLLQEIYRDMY

The nature of test [16]: ATG_Oct_MLP_CIS: Attagene CIS-FACTORIAL HepG2 Assay for human Octamer-Binding Transcription Factor (Oct) (AID 2282993). Particulars: HepG2 Attagene cis-factorial Oct reporter, mRNA; actives raise or lower the signal. In short, it runs like this:
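Transfected HepG2 cells, 24 h treatment. Reporter mRNA quantified by RT-PCR–capillary electrophoresis; bidirectional fitting against DMSO.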

The target in test [17] is human Retinoic Acid Receptor gamma (RARg), RARG (gene 5916) (UniProt P13631). Description: ATG_RARg_TRANS: Attagene TRANS-FACTORIAL HepG2 Assay for human Retinoic Acid Receptor gamma (RARg) (AID 2283009; active = hit-call score of the fitted dose curve at least 0.9, where 1 is the maximum). In short, it runs like this: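 HepG2 cells transiently transfected with multiplexed reporter units expressing chimeric RARg-GAL4 and GAL4-UAS-driven reporters; 24 h compound exposure. Reporter mRNA quantified by RT-PCR with fluorescent labelling and capillary electrophoresis; gain-of-signal fitted relative to DMSO baseline.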
human Retinoic Acid Receptor gamma (RARg), RARG (gene 5916), sequence (P13631 whole entry, looked up, the tested form may be a part): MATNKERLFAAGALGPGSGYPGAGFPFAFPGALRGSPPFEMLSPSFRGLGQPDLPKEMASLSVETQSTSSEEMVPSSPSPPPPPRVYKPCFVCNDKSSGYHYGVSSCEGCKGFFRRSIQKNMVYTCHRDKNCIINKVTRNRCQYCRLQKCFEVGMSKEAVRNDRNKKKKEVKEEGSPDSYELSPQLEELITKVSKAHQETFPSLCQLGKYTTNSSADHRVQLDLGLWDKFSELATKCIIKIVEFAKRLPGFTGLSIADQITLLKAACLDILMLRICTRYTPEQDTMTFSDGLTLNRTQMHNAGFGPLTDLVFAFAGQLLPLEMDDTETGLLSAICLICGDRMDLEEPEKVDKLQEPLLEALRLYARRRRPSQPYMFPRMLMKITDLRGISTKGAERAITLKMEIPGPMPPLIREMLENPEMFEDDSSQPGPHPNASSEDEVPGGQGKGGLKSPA

Test [18] is described as follows: BSK_3C_VCAM1: BioMAP Diversity Plus: 3C Assay for Vascular cell adhesion molecule 1 (VCAM1) Biomarker Activity (AID 2282999). The conditions noted are these: BioMAP 3C HUVEC, VCAM1 ELISA, cytokine-stimulated; actives raise or lower the signal. The method, boiled down:
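Human umbilical vein endothelial cells (3C system), biomarker read by ELISA 24 h after dosing; bidirectional fit against DMSO baseline. Cytotoxicity tracked by SRB total-protein staining in parallel cultures at biomarker time.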

Test [19] addresses Retinoic acid receptor alpha (Homo sapiens) (UniProt P10276). Description: ATG_RARa_TRANS: Attagene TRANS-FACTORIAL HepG2 Assay for human Retinoic Acid Receptor alpha (RARa) (AID 2283005; active = hit-call score of the fitted dose curve at least 0.9, where 1 is the maximum). The method, boiled down:
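HepG2 transiently transfected with multiplex GAL4-UAS reporter units including a human RARa–GAL4 chimera; 24 h compound exposure. Reporter mRNA quantified by RT-PCR, 6-FAM labeling and capillary electrophoresis; gain of signal versus DMSO.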

The structures appear in SMILES notation. Where “and” joins values, the source holds several entries; their conditions need not be identical. Equal values may be shown once. Inconclusive results are not listed. Some structures have more than one record in an assay (separate samples or runs), and their calls can disagree. Calls of active or inactive are those of the source. The calls were made as follows, unless noted: active = hit-call score of the fitted dose curve at least 0.9, where 1 is the maximum; inactive = score below 0.9.

What is called AC50 is the concentration giving half of the maximal activity seen.

human Peroxisome Proliferator-activated Receptor delta (PPARd), PPARD (gene 5467), sequence (Q03181 whole entry, looked up, the tested form may be a part): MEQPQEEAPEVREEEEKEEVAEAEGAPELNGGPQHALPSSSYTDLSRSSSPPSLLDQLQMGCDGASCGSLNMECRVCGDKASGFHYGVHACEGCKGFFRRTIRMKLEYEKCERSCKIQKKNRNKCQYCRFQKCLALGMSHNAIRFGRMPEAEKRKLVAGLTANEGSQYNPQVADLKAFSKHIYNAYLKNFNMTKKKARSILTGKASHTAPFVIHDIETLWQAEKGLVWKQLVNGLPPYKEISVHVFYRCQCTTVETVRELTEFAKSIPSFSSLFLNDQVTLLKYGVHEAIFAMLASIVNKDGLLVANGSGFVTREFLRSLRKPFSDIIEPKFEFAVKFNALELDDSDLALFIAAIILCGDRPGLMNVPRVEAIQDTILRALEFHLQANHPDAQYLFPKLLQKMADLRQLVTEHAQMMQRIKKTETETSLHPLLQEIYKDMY
Nuclear receptor subfamily 1 group I member 2 (Homo sapiens), sequence (O75469 whole entry, looked up, the tested form may be a part): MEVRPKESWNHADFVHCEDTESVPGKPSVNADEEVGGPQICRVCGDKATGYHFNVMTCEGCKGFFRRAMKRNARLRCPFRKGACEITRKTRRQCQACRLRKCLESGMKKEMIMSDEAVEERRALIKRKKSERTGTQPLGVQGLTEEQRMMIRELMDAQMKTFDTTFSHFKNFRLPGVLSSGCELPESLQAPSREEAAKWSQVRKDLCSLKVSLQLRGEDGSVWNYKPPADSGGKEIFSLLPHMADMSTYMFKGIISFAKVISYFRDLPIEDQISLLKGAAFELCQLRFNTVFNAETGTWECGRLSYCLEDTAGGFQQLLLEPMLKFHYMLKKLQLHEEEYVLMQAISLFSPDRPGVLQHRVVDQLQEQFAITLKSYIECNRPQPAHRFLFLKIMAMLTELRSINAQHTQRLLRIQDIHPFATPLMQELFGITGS
human Retinoic Acid Receptor beta (RARb), RARB (gene 5915), sequence (P10826 whole entry, looked up, the tested form may be a part): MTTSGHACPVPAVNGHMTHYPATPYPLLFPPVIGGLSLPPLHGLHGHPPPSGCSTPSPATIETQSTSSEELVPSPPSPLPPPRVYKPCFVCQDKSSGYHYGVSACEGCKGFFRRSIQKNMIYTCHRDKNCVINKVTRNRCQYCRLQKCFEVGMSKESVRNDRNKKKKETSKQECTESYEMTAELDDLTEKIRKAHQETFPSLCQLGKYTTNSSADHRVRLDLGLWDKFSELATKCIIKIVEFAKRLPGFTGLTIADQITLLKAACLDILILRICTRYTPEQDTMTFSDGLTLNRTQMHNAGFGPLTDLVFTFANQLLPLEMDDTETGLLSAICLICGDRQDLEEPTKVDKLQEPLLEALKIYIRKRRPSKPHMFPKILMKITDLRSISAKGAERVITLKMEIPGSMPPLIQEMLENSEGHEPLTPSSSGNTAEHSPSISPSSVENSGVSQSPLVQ
Peroxisome proliferator-activated receptor gamma (Homo sapiens), sequence (P37231 whole entry, looked up, the tested form may be a part): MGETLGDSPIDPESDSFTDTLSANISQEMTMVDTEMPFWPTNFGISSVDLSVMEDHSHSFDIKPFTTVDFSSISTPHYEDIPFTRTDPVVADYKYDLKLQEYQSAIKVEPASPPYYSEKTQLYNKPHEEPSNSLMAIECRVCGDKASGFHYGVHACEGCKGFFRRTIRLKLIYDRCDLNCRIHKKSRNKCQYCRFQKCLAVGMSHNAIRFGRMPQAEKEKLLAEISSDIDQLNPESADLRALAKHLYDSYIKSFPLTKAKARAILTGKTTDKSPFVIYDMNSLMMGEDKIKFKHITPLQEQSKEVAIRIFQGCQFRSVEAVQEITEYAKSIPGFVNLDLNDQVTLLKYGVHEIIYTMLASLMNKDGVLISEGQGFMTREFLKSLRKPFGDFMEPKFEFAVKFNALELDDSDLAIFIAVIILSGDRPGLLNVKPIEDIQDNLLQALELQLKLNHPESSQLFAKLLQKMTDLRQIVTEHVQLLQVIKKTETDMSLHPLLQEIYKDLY
Myc proto-oncogene protein (Homo sapiens), sequence (P01106 whole entry, looked up): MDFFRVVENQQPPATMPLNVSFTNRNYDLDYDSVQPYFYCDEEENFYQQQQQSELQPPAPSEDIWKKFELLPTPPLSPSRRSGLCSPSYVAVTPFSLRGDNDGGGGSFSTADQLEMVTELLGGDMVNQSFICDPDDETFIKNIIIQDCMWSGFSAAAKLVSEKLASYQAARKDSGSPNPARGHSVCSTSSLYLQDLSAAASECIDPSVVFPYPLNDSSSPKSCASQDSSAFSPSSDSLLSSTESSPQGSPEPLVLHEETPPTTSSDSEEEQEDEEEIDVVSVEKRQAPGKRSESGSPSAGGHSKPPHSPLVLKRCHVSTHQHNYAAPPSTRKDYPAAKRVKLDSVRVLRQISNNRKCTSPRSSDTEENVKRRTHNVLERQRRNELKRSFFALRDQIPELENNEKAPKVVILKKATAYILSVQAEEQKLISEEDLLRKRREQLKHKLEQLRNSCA
Retinoic acid receptor alpha (Homo sapiens), sequence (P10276 whole entry, looked up, the tested form may be a part): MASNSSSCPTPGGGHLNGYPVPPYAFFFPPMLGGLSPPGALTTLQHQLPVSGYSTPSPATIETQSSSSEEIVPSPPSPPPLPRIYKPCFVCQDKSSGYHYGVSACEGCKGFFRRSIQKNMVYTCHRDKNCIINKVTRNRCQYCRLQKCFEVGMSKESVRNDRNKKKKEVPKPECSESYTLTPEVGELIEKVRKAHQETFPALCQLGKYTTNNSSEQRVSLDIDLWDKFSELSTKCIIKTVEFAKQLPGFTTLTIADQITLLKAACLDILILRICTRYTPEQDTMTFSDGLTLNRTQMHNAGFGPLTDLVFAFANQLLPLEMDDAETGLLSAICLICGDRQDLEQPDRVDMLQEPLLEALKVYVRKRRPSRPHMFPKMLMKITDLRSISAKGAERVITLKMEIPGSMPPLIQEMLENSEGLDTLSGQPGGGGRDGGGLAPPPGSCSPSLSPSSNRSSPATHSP

Regarding `C=CC(=O)OCC(F)(F)C(F)(F)C(F)(F)C(F)(F)COC(=O)C=C`, the AC50 in [1] was 65.2 µM (active); in test [2] it was 38.4 µM (active); in [3] it was 12.8 µM (active); in test [4], 79.4 µM (active); in [5], 24.9 µM (active) and 35.5 µM (active); in [6], 22.9 µM (active) and 28.2 µM (active). Besides, the AC50 was 20 µM (active) and 18 µM (active) in test [7]; 47.1 µM (active) and 48.3 µM (active) in test [9]; 9.61 µM (active) and 8.46 µM (active) in [11]; 37.8 µM (active) in test [12]. Besides, the outcome in [8], in test [10] and in test [13] was inactive.
On to `O=C(O)C(F)(F)C(F)(F)C(F)(F)F`, for which the outcome in test [14], in [1], in test [2], in [3], in [4] and in test [5] was inactive. Further, the result in [6], in [7], in test [15], in test [8], in test [9] and in test [11] was inactive. Moreover, the result in test [12] and in test [13] was inactive.
As to `FC(F)(F)C(F)(F)C(F)(F)C(F)(F)C(F)(F)C(F)(F)C(F)(F)C(F)(F)CCS`, the result in test [14], in [1], in [2], in test [3], in [16] and in test [4] was inactive. The result in [5], in test [6], in test [7], in test [9] and in [11] was inactive.
Take `C=CC/C=C/C/C=C/C/C=C/C`: the compound was classed as inactive in [14], in test [1], in [2], in test [3], in test [4] and in test [5]. Further, the outcome in test [6], in test [7], in test [8], in test [9], in test [11] and in test [12] was inactive. Further, the outcome in test [13] and in [17] was inactive.
As for `C=CC(=O)OCC(F)(F)C(F)(F)C(F)(F)C(F)(F)C(F)(F)C(F)(F)C(F)(F)F`, the call in test [14], in test [1], in test [2], in [4], in test [5] and in [6] was inactive. For the same compound, the result in [7], in [15], in test [8], in test [9], in test [12] and in test [13] was inactive. Also, the AC50 was 50 µM (active) in [3] and 30 µM (active) in test [11].
Turning to `Cc1ccc(S(=O)(=O)OCC(F)(F)C(F)(F)C(F)(F)C(F)(F)C(F)(F)C(F)F)cc1`, the call in test [1], in test [2], in test [3], in test [16], in [4] and in test [5] was inactive. Besides, the outcome in [6], in test [7], in [8], in [9], in [10] and in test [11] was inactive. The result in [12] and in test [17] was inactive. The values for the AC50 in test [11] and in test [13] were 30 µM (active) and 2.98 µM (active), respectively.
On to `CC(=O)Nc1ccc(N=Nc2cc(C)ccc2O)cc1`, for which the compound was called inactive in test [1], in test [2], in test [16], in test [4], in test [5] and in test [6]. Also, the outcome in test [9] and in test [17] was inactive. In addition, the AC50 in test [3] is 1.42 µM (active); in test [18], 2.69 µM (active); in test [7], 20 µM (active); in test [11], 4.08 µM (active); in test [12], 32.3 µM (active); in [13] it was 14.1 µM (active).
Regarding `FC(F)(F)C(F)(F)C(F)(F)C(F)(F)C(F)(F)C(F)(F)C(F)(F)C(F)(F)F`, the result in test [14], in test [1], in test [2], in [3], in test [5] and in test [6] was inactive. Also, the result in test [7], in test [8], in test [9], in test [19], in test [11] and in test [12] was inactive. Also, the compound was classed as inactive in [13] and in test [17].
Regarding `C=C(C)C(=O)OCC(F)(F)C(F)(F)C(F)(F)C(F)(F)C(F)(F)C(F)(F)C(F)(F)F`, the call in test [14], in [1], in test [2], in [3], in test [16] and in test [5] was inactive. Besides, the outcome in test [6], in test [18], in [7], in [8], in test [9] and in test [10] was inactive. Further, the outcome in test [11], in [12], in test [13] and in test [17] was inactive.

These data come from PubChem BioAssay (EPA / NIEHS).
